Test results reported in PubChem BioAssay AID493194 (Broad Institute, 2011).
Results with a measured potency or affinity are listed apart. Inconclusive results are not listed.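 Rule for the calls: active = a valid curve of falling signal whose half-effect concentration is at most ten times the top tested dose; inconclusive = flat curve at 30 to 70% inhibition, or poor fit; inactive = signal rise, flat within 30%, or potency beyond limit.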

These molecules were tested against Scavenger receptor class B member 1 (Mus musculus) (UniProt Q61009) (assay: mouse SR-BI DiI-HDL uptake blockers – ldlA[mSR-BI] cells, fluorescence, cherry pick, dose response (AID 493194;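 note: CHO cells lacking LDL receptor and overexpressing mouse SR-BI; cellular uptake of fluorescently labeled HDL measured as cell fluorescence; 0% = median of neutral control wells and -100% = median of positive control wells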)). Details: CHO ldlA[mSR-BI] DiI-HDL uptake fluorescence, 3 h; series mostly up to 35 µM; activity change, negative = inhibition: at the top concentration.
Chain of Scavenger receptor class B member 1 (Mus musculus) (Q61009 whole entry, looked up): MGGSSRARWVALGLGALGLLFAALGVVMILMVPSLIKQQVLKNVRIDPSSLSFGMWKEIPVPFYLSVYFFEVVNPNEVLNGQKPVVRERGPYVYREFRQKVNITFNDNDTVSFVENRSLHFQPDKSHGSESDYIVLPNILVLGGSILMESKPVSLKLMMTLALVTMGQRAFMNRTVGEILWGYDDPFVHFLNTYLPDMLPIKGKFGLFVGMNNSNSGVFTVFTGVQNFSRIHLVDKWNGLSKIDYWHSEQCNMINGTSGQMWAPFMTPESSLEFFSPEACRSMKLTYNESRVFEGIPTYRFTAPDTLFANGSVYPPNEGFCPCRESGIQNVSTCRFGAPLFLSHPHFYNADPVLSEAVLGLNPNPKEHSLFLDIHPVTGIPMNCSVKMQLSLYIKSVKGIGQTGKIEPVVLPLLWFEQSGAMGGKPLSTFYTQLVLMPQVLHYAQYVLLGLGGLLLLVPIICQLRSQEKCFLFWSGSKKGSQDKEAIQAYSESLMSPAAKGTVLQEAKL

Activity change, negative = inhibition, inactive:
COCCCN(C(=O)c1ccco1)c1nc(-c2ccc(OC)cc2)cs1 -38.4%
CC(C)(C)N(Cc1ccccc1)C(=O)COC(=O)CN1C(=O)NC2(CCCC2)C1=O 55.6%
O=C(NNC(=O)c1ccccc1O)c1ccc(S(=O)(=O)Nc2ccccc2)cc1 -1.35%
Cc1nn(Cc2c(Cl)cccc2Cl)c(C)c1NC(=O)CCCn1nc([N+](=O)[O-])c(Cl)c1C -20.3%
CC(C)c1cc(CNC(=O)C2CCC(=O)N(CCc3ccc(Cl)cc3)C2)on1 (stereo not drawn) 23.7%
CCOc1ccc(CCNC(=O)Cn2ncn3nc(-c4ccc(OC)cc4)cc3c2=O)cc1 -20%
Cc1cccc(N2CCN(C(=O)COc3ccc4c(C)cc(=O)oc4c3C)CC2)c1C 34.3%
CN(C(=O)COC(=O)c1c2c(nc3ccccc13)/C(=C/c1cccc([N+](=O)[O-])c1)CCC2)C1CCS(=O)(=O)C1 (stereo not drawn) -8.72%
Cc1ccc(-c2csc(N3CCN(c4ccc5nc(-c6ccncc6)n(CCN6CCCCC6)c5c4)CC3)n2)cc1 -21.8%
CC(=O)NCCC1CCN(C(=O)c2cc(COc3ccc(C)nc3)on2)CC1 7.7%
COc1ccc2c(c1)OC[C@H]1[C@H]2N2C(=O)c3cc(Cl)ccc3NC(=O)[C@@]2(C)[C@H]1c1ccccc1 6.23%
COc1cc(/C=C/C(=O)OCC(=O)c2ccc[nH]2)cc(OC)c1OC -21.2%
COc1cccc2c1cc1c(=O)n(CC(=O)N3CCN(c4cccc(C)c4C)CC3)nc(C)n12 26.3%
Cc1nc(NCc2cccnc2)c2c3c(sc2n1)CC(C)CC3 (stereo not drawn) -4.92%
CNc1sc(C(=O)c2cccs2)c(N)c1-c1nc2ccccc2s1 -39.9%
CC(C)C(=O)Nc1nc(-c2ccc3c(c2)CCN3C(=O)C2CC2)cs1 62.6%
O=C(c1cccc(Cl)c1)N1CCC2CC1c1cc(-c3ccccc3)ccc12 (stereo not drawn) -5.35%
O=C(Nc1ccccc1F)c1ccc2c(c1)CCN2S(=O)(=O)c1ccccc1 -8.1%
Cc1ccc(/C=C/C(=O)Nc2sc3c(c2C#N)CCCC3)o1 -15%
COc1ccc(CNC(=O)C(c2ccc(C)cc2)N(Cc2cccs2)C(=O)c2ccc3c(c2)OCCO3)cc1 (stereo not drawn) 11%
CC(=O)Oc1ccc(C(=O)Cc2ccc3ccccc3n2)c(O)c1C -1.92%
CCCCN(Cc1ccccc1)c1ncnc2nc[nH]c12 25.3%
O=C(Nc1cccc(Cl)c1)Nc1sccc1-c1nc2ccccc2s1 -30.2%
COC(=O)c1cc2c(ccn2-c2ccc(F)cc2)n1Cc1ccc(C#N)cc1 -6.08%
CCOC(=O)N1CCN(CC(O)COC2CC(C)CCC2C(C)C)CC1 (stereo not drawn) -13.3%
C=CCOC(=O)c1[nH]c2c(c1C)C(=O)CC(c1cc(OC)c(OC)c(OC)c1)C2 (stereo not drawn) -2.34%
O=C(O)CC(C(=O)Nc1cccc(C(F)(F)F)c1)C1CCCO1 (stereo not drawn) 95.2%
CC[C@@H](C)[C@H](NC(=O)Cc1c(C)c2cc3c(C)c(C)oc3c(C)c2oc1=O)C(=O)O 4.74%
COc1ccccc1C(CC(=O)Nc1ccccc1C)c1ccc(OC(C)C)cc1 (stereo not drawn) -23.1%
COc1ccc(NC(=O)N2CCN(c3nc(-c4cccc(OC)c4)cs3)CC2)cc1 2.87%
Cc1ccc(CNC(=O)c2ccc(N3CCC4(CC3)CC(c3cccc(Br)c3)=NO4)c([N+](=O)[O-])c2)cc1 -0.849%
CCOC(=O)C1CCN(C(=O)Cn2nc(C)n3nc(-c4ccc(OC)cc4)cc3c2=O)CC1 -11.7%
CCC(C)(C)NC(=O)C(c1ccc(C)cc1)N(Cc1cccs1)C(=O)c1ccc2c(c1)OCCO2 (stereo not drawn) -5.45%
CC(=O)c1c(C)[nH]c(C(=O)OCc2nc3ccsc3c(=O)[nH]2)c1C 5.08%
Cc1c(C(=O)OCC2CCCO2)[nH]c2c1C(=O)CC(c1ccco1)C2 (stereo not drawn) -17%
CN(C(=O)c1cc(-n2cnnc2)ccc1Cl)c1ccccc1 25.3%
Cc1ccc2nc3c(c(C(=O)OCC(=O)N(C)C4CCS(=O)(=O)C4)c2c1)CCCC3 (stereo not drawn) 43.9%
Cc1cc(C)cc(NC(=O)CCc2c(C)nn(-c3ccc(N4CCCCC4)nn3)c2C)c1 -21.4%
